A selection: hits, their analogues and other compounds. The true share with any hit is near 18%.
IL-1B inflam inh = inhibitors of inflammasome signaling (IL-1 beta secretion); activity change, % at 57.5 µM; 360,000 compounds, 4.7% hits; THP-1 LPS/ATP IL-1B secretion, AlphaLISA, 16 h; active compounds read low; in the data active = activity change below about -50%; inconclusive = mostly about -30% to -49%; also: % is scaled to controls: 0 for no effect and ±100 for the full control effect
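THP-1 cells pretreated 1 hr with compounds (up to 57.5 uM final), then stimulated with LPS (250 ng/mL final) plus ATP (1.25 mM final); secreted IL-1B measured by AlphaLISA after 16 hr, decreased signal indicating inhibition.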
HepG2 viability = HepG2 cytotoxicity, counter-screen for TGF-b inhibitors | HepG2 CAGA-GFP viability, ATP luminescence, 18 h | Potency, µM (doses to about 46.1 µM), for inactives: at the highest dose activity change, negative = cytotoxicity, most hits filed as cytotoxic | 410,000 compounds, 0.76% hits; also: potency is read from the fitted curve at half-maximal effect
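HepG2 CAGA-GFP cells (1000/well, DMEM with 1% FBS) received compound, then TGF-beta at 500 pg/mL final, and were incubated 18 hours at 37 degrees C. Viability was read by CellTiter-Glo luminescence. Media-only wells were set as complete cell-killing and DMSO as no toxicity.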
DT40 TDP1 CPT = growth inhibition of DT40 Tdp1-/-;hTDP1 cells with camptothecin (screen for TDP1 inhibitors); Potency, µM (titrated, usually from 46.2 µM), without a hit: top-dose activity change, negative = growth inhibition, actives largely listed as inhibitors; 420,000 compounds, 12% hits; chicken DT40 Tdp1-/-;hTDP1 cells + 20 nM CPT, ATP luminescence, 48 h; AID 686979; also: potency is read from the fitted curve at half-maximal effect; % is scaled to controls: 0 for no effect and ±100 for the full control effect; nearly all actives have a fitted effect of over 55% in size
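Cell growth measured by CellTiter-Glo luminescence after a minimum 48 h, 37 C compound exposure with 20 nM CPT in Tdp1-knockout DT40 cells stably expressing hTDP1, seeded 400/well; qHTS titration format.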
DT40 TDP1 no CPT = qHTS for Inhibitors of human tyrosyl-DNA phosphodiesterase 1 (TDP1): qHTS in cells in absence of CPT; DT40 Tdp1-/- hTDP1 cells, no CPT, ATP luminescence, 48 h; Potency, µM (doses to about 46.2 µM), for inactives: at the highest dose activity change, negative = growth inhibition, hits mostly inhibitors; 420,000 compounds, 15% hits; AID 686978, 2013; also: potency is read from the fitted curve at half-maximal effect; % is scaled to controls: 0 for no effect and ±100 for the full control effect; nearly all actives have a fitted effect of over 55% in size
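Growth of hTDP1-complemented DT40 Tdp1-knockout cells is measured by ATP luminescence after at least 48 hr compound exposure at 37 °C, with DMSO substituting for the 20 nM CPT used in the parallel screen.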
TDP1 inh = TDP1 (human) enzyme inhibition | 350,000 compounds, 0.28% hits | Q9NUW8 | AID 485290 | Potency, µM (highest dose often 130 µM), for inactives: top-dose activity change, negative = inhibition, most hits filed as inhibitors | recombinant TDP1, AlphaScreen DNA substrate cleavage; also: potency is read from the fitted curve at half-maximal effect; % is scaled to controls: 0 for no effect and ±100 for the full control effect; nearly all actives have a fitted effect of over 40% in size
Target sequence (Q9NUW8 whole entry, looked up): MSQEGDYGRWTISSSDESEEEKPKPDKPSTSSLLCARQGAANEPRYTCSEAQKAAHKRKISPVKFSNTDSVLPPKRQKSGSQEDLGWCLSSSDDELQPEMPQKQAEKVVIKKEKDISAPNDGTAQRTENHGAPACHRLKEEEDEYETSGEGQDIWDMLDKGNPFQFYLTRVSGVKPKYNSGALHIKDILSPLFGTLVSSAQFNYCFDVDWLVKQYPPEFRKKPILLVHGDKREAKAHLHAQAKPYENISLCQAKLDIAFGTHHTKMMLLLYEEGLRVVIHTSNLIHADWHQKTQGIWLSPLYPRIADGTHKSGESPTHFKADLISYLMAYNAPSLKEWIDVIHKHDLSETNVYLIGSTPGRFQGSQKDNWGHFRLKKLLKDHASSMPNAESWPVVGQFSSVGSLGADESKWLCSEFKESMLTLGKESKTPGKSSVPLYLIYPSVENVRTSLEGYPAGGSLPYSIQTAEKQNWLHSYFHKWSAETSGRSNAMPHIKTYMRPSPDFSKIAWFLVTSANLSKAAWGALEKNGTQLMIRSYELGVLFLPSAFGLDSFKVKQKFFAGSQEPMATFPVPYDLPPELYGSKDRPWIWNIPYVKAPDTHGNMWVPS
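Signal: AlphaScreen proximity between streptavidin donor and anti-FITC acceptor beads on intact substrate. Reaction: Tdp1 1 nM, substrate 15 nM final, 5 min RT after 15 min compound preincubation.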
TGFb SMAD3 inh = TGF-b pathway inhibition; HepG2 CAGA-GFP TGF-b/SMAD3 reporter, GFP fluorescence, 18 h; TGF-beta stimulated, 500 pg/mL final; Potency, µM (titrated, usually from 46.1 µM), inactives show top-dose activity, negative = inhibition, most hits filed as inhibitors; 410,000 compounds, 1.2% hits; AID 588855; also: potency is read from the fitted curve at half-maximal effect; % is scaled to controls: 0 for no effect and ±100 for the full control effect; nearly all actives have a fitted effect of over 65% in size
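Smad-responsive CAGA-GFP expression was quantified in HEPG2 cells exposed to compounds and 500 pg/mL final TGF-beta for 18 h at 37 degrees C; unstimulated wells defined full inhibition.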
Numbers without * were called inactive; ? = inconclusive; . = no result given; [ ] = remark or other dose. Unless noted, calls follow the shape of the dose curve; as a rule, active = well fitted curve in the direction sought with a large enough effect; inconclusive = small, poorly fitted or top-dose-only effect, or another doubt; inactive = no such curve, though single readings can be large; an effect the other way counts as inactive or inconclusive.

SMILES	IL-1B inflam inh	HepG2 viability	DT40 TDP1 CPT	DT40 TDP1 no CPT	TDP1 inh	TGFb SMAD3 inh
COc1ccc(NC2CCCN(C(=O)c3cccnc3)C2)cc1 (centres undefined)	6	52%	2%	-25%	2%	52%
COc1ccc(CN2C[C@H]3CON(C)[C@H]3C[C@H]2c2ccc(-c3ccccc3)cc2)cc1	-2	-25%	?	?	.	11µM*
CCCCC[C@H]1CN(CCCC)C(=O)[C@@H]1CC(=O)NCc1ccc(OC)cc1	-21	-19%	?	?	.	?
COc1ccc(C)cc1NC(=O)c1oc2ccc(S(=O)(=O)N3CCCCC3)cc2c1C	.	-1%	-4%	-9%	5%	7%
CCc1ccc(-n2c(=O)c3ccccc3n(CC(=O)C(C)(C)C)c2=O)cc1	0	0%	?	18µM*	-2%	2%
O=C(CSc1nc2cc([N+](=O)[O-])ccc2n1-c1ccc(F)cc1)NC1CCS(=O)(=O)C1 (centres undefined)	-9	-19%	-11%	-24%	1%	20%
Cc1cc(Br)cn2c(Cc3ccccc3)c(-c3ccco3)nc12	-19	-2%	?	?	.	-29%
Cc1ccccc1NS(=O)(=O)c1ccc(C(=O)N2CCCC(C(F)(F)F)C2)cc1 (centres undefined)	-2	11%	?	12µM*	-1%	-5%
Cc1ccc(S(=O)(=O)N(C)C[C@@H]2Oc3ccc(NC(=O)Cn4cnnn4)cc3C(=O)N([C@@H](C)CO)C[C@H]2C)cc1	1	9%	12%	10%	1%	-9%
Cc1cccc(N2CC(C(=O)NCc3ccco3)CC2=O)c1C (centres undefined)	-10	-9%	-2%	-26%	0%	-3%
Cc1ccc(C(=O)NCc2ccc(N3CCN(C(=O)OC(C)(C)C)CC3)cc2)cc1	12	-12%	-15%	?	4%	-8%
COc1cccc(NC(=O)c2oc3ccc(S(=O)(=O)N4CCCCCC4)cc3c2C)c1	.	-24%	18µM*	18µM*	3%	-20%
CCC(COC)NC(=O)c1cnn(-c2ncc3c(n2)-c2ccccc2CCC3)c1C (centres undefined)	.	.	-24%	-26%	.	.
Cc1nn(-c2ccccc2)c(C)c1/C=N/NC(=O)c1cc(-c2cccc3ccccc23)n[nH]1	-15	-6%	?	16µM*	6%	-23%
COc1ccc(C2=Nc3ccc(C)cc3NC(c3ccc(Cl)cc3)=N2)cc1	.	2%	?	?	5%	3%
COc1ccc(C(=O)COc2ccc(C)cc2NC(C)=O)cc1	-4	-7%	?	21µM*	-1%	0%
O=C(CN1C2=NCCN2c2ccccc21)c1ccc(Br)s1	-18	-44%	18µM*	?	3%	-25%
COCCCNc1nc2c(c(=O)n(C)c(=O)n2C)n1Cc1cccc(OC)c1	-4	-26%	18µM*	10µM*	5%	-41%
CC(C)CCN(C(=O)c1cc(=O)[nH]c2ccccc12)c1c(N)n(Cc2ccccc2)c(=O)[nH]c1=O	3	15%	7%	-6%	1%	15%
CCNC(=O)C1(C)CCN(Cc2csc(-c3ccccc3)n2)C1 (centres undefined)	-17	7%	?	12µM*	.	37%
Cc1ccccc1-c1cccc([C@@H]2C[C@H]3[C@H](CON3C)CN2Cc2cc(Cl)cc(Cl)c2)c1	-19	-12%	?	23µM*	.	-19%
Brc1cnc2nc(SCc3nc4ccccc4[nH]3)[nH]c2c1	47	-71%	-28%	-47%	8%	-37%
Cc1nc(CNS(=O)(=O)c2ccc(F)cc2)cs1	31	14%	-4%	4%	.	7%
CCS(=O)(=O)c1ccc(OC)c(N=Nc2ccc(O)c3ncccc23)c1	40	-12%	?	?	12%	5%
S=C(NCCc1ccccc1)N1CCN(Cc2ccc(Cl)c(Cl)c2)CC1	-16	-23%	18µM*	?	3%	-3%
SMILES	IL-1B inflam inh	HepG2 viability	DT40 TDP1 CPT	DT40 TDP1 no CPT	TDP1 inh	TGFb SMAD3 inh
Cc1ccc(S(=O)(=O)N(C)c2ccc3c(c2)C(=O)c2ccccc2-3)cc1	33	-15%	16µM*	?	.	-1%
O=C(Nc1ccc(O)cc1)/C(=C\C=C\c1ccccc1)NC(=O)c1ccccc1	-5	-38%	?	16µM*	7%	-5%
CC(C)OC(=O)C(C(=O)C(F)(F)F)c1cc(NS(=O)(=O)c2ccc3ccccc3c2)c2ccccc2c1O (centres undefined)	-61*	-97%	23µM*	21µM*	3%	0%
CC(C)C1C(C#N)=C(N)Oc2n[nH]c(-c3ccc4ccccc4c3)c21 (centres undefined)	5	-71%	?	10µM*	8%	?
C#Cc1cccc(NC(=O)c2ccc(Cl)cc2Cl)c1	-8	-5%	-12%	29µM*	.	-18%
COc1ccc(NC(=O)c2ccc(Cl)c(S(=O)(=O)NCC3CCCO3)c2)c(OC)c1 (centres undefined)	-3	-53%	-19%	-10%	5%[56.1 µM]	-18%
O=c1[nH]c2cc3c(cc2cc1C(c1nnnn1C1CCCC1)N1CCCc2ccccc21)OCCO3 (centres undefined)	1	-23%	-1%	-13%	11%	-24%
Cc1ccc(CN2CCC(n3nccc3NC(=O)CCOc3ccccc3)CC2)cc1C	-8	-12%	?	-20%	3%	13%
CCCn1c(N)c(C(=O)COc2ccc(Br)cc2F)c(=O)n(C)c1=O	10	-16%	15µM*	?	3%	-14%
CCC(C)NC(=O)c1ccc2nc(Cc3ccc(OC)cc3)oc2c1 (centres undefined)	-1	-16%	?	?	2%	-1%
Cc1ccc(C(=O)N2CCN(C34CC5CC(CC(C5)C3)C4)CC2)o1	5	-15%	1%	7%	0%	-7%
C[C@H](CO)N1C[C@H](C)[C@H](CN(C)C)Oc2ccc(NS(=O)(=O)c3ccc(F)cc3)cc2CC1=O	-9	0%	-25%	4%	1%	1%
CC(C)(C)n1ncc2c(=O)n(Cc3cccc(OC(F)(F)F)c3)cnc21	.	-36%	.	.	.	?
CC(C)Oc1ccccc1OC1(C)CCN(Cc2ccc(OC(F)(F)F)cc2)C1 (centres undefined)	23	-19%	?	?	.	15%
CC1CCN(S(=O)(=O)c2cn(CC(=O)Nc3ccc(C#N)cc3)cn2)CC1	8	-15%	?	?	2%	1%

Source: PubChem
